This note sets out measurements from PubChem BioAssay (Tox21).

Records with an inconclusive call do not appear. A call without a number means that no potency is given here. The source made the active and inactive calls. Calls come from the whole dose curve; as a rule, active = well fitted cell-killing curve with a large enough effect in the repeat runs; inconclusive = weak or mixed curves, or effect the other way; inactive = no such curve, though single readings can be large or run the other way.

A short description of this test: qHTS assay to identify small molecule antagonists of the sonic hedgehog signaling (Shh) pathway - cell viability counter screen (AID 1259367). Note: nearly all actives have a fitted effect of over 55% in size. As to conditions: NIH/3T3 Gli1-Luc viability, CellTiter-Fluor, 24 h; series mostly up to 92.4 µM. An excerpt:
National Center for Advancing Translational Sciences [NCATS]
NIH Chemical Genomics Center [NCGC]
U.S. Environmental Protection Agency [EPA]
National Institutes of Environmental Health Sciences [NIEHS]
National Toxicology Program [NTP]
U.S. Food and Drug Administration [FDA]
The sonic hedgehog (Shh) pathway is essential for normal embryonic development. Dysregulation of the Shh pathway can cause severe developmental defects in organs. Therefore chemicals that interfere with the pathway are potential developmental toxicants. A cell line designated 3T3Gli1-Luc (DMB/OARSA/CFSAN/FDA, Laurel, MD), a NIH/3T3 derived clone containing stably integrated Gli1-Luc reporter is used to detect chemical interference of the Shh pathway, by changes in the expression of the firefly Luc gene under the control of the Gli1 transcriptional response element. This cell line was used to screen Tox21 libraries for identifying and prioritizing the potential developmental toxicants that interfere Shh pathway. Conditioned medium-stimulated mode was used to screen for chemicals inhibiting Shh signaling. The cytotoxicity of the compounds was tested in parallel by measuring the cell viability using CellTiter-Fluor assay system (Promega, Madison, WI) in the same wells.
Tox21 Assay Protocol Summary:
3T3 Gli1-Luc cells were dispensed at 2,000 per well in 5uL of culture medium into white solid bottom 1536-well plates (Greiner Bio-One, Monroe, NC) using a Multidrop Combi (Thermo Scientific, Waltham, MA) dispenser. The assay plates were incubated at 37 C and 5% CO2 for 4hr, and then 23nL of compounds dissolved in DMSO and positive control were transferred using a Pintool station (Wako, San Diego, CA). The compound transfer was followed by the addition of 1ul conditioned medium or assay buffer using two separate tips of Flying Reagent Dispenser (FRD, Aurora Discovery, San Diego, CA). The assay plates were incubated at 37C and 5% CO2 for 24hr. For viability read, after 23hr of compound treatment, 1uL of CellTiter-Fluor reagent (Promega Corporation, Madison, WI) was added to each well of the assay plates using Flying Reagent Dispenser (FRD, Aurora Discovery, San Diego, CA) and incubated the assay plates at 37C for 1hr. The fluorescence signal was quantified using a ViewLux plate reader (Perkin Elmer, Shelton, CT).
In the case of `Brc1ccc(-c2ccccc2)cc1`, the Potency result is “inactive”.

Take `CCc1ccc(C=O)cc1`: the Potency entry was “inactive”.

In the case of `C[Si](C)(C)C`, the Potency result is “inactive”.

On to `O=C1c2ccccc2C(=O)C1c1ccccc1`, for which the Potency result is “inactive”.

As to `COC(=O)[C@@H]1[C@H]2C[C@H]3c4[nH]c5ccccc5c4CCN3C[C@@H]2CC[C@@H]1O`, the Potency entry is “inactive”.

With `O=C1CCCC(=O)O1`, the Potency result was “inactive”.

On to `C=C(C)C1CCC(C)(O)CC1` (stereo not given), for which the Potency entry was “inactive”.

In the case of `CCCCN`, the Potency result was “inactive”.

On to `CC(=O)N[C@@H](CCC(=O)O)C(=O)O`, for which the Potency result is “inactive”.

With `CC(C)CC(=O)O`, the Potency result is “inactive”.

Take `Nc1ncnc(Nc2ccccc2)n1`: the Potency entry is “inactive”.

Take `CC(=C(CCOC(=O)C(C)C)SSC(CCOC(=O)C(C)C)=C(C)N(C=O)Cc1cnc(C)nc1N)N(C=O)Cc1cnc(C)nc1N`: the Potency entry was “inactive”.

For the compound `CCC(C)NC(N)=O` (stereo not given), the Potency entry was “inactive”.

With `CNS(=O)(=O)CCc1ccc2[nH]cc(C3CCN(C)CC3)c2c1`, the Potency result is “inactive”.

In the case of `O=C(O)C(=O)Cc1ccccc1`, the Potency result was “inactive”.

As to `CO[C@@H]1[C@@H](OC(N)=O)[C@@H](O)[C@H](Oc2ccc3c(O)c(NC(=O)c4ccc(O)c(CC=C(C)C)c4)c(=O)oc3c2C)OC1(C)C`, the Potency entry is “inactive”.

Take `O=Cc1ccc(Cl)c(Cl)c1`: the Potency entry was “inactive”.

As to `Cc1c(I)c(=O)n(-c2ccccc2)n1C`, the Potency result was “inactive”.

For the compound `Cc1ccccc1N=O`, the Potency entry was “inactive”.

Take `CC(C)(C)NC(N)=O`: the Potency result was “inactive”.

Consider `CC(C)C(=O)OCCc1ccccc1`, for which the Potency entry is “inactive”.

With `O=C(CCNNC(=O)c1ccncc1)NCc1ccccc1`, the Potency result is “inactive”.

In the case of `CCCC/C=C/C=C\C=O`, the Potency result was “inactive”.

In the case of `C=C(C)C(=O)OCCOP(=O)(O)OCCOC(=O)C(=C)C`, the Potency entry is “inactive”.

For the compound `CCCCC(CC)COCCO` (stereo not given), the Potency entry was “inactive”.

Turning to `C=COCCOCCOCCOC=C`, the Potency result is “inactive”.

Turning to `O=C(O)c1ccc(Cl)cc1Cl`, the Potency entry is “inactive”.

Regarding `CC1COc2ccccc2N1` (stereo not given), the Potency entry was “inactive”.

With `O=C(OCC(COC(=O)c1cccnc1)(COC(=O)c1cccnc1)COC(=O)c1cccnc1)c1cccnc1`, the Potency result is “inactive”.

On to `CCCCCCCCOS(=O)(=O)O`, for which the Potency entry is “inactive”.

On to `O=S(=O)(O)c1ccc2cc(O)c(S(=O)(=O)O)cc2c1`, for which the Potency result was “inactive”.

With `CC(C)(C)c1nnc(NS(=O)(=O)c2ccc(N)cc2)s1`, the Potency result was “inactive”.

In the case of `NS(=O)(=O)c1ccc(NC(=O)CCC(=O)O)cc1`, the Potency entry is “inactive”.

Take `CC(C)NCC(O)COc1ccc(COCCOC(C)C)cc1` (stereo not given): the Potency result is “inactive”.

Regarding `C=CC(OCC)OCC`, the Potency result was “inactive”.

With `CCOCCOCCOCC`, the Potency result was “inactive”.

For the compound `CCCOC(OCCC)OCCC`, the Potency entry is “inactive”.

As for `CCOC(=O)/C=C/c1ccccc1`, the Potency entry is “inactive”.

For `O=C(O)CCSSCCC(=O)O`, the Potency result was “inactive”.

As to `C=C(C)C(=O)OCCNC(C)(C)C`, the Potency entry is “inactive”.
